{
  "source": "PubChem BioAssay (NCI)",
  "note": "This is part of a sample that, as a whole, favours compounds with a hit. Of some 83,000 tested, about 20% had one in any assay.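 Cells were grown in 96-well plates and exposed to the test compound at a single concentration for 48 hours; results are reported as percent growth, with values below 10 considered active.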 The source made the active and inactive calls.",
  "data": [
    {"test_system": "HL-60(TB) leukemia", "experiment": "NCI-60 one-dose screen, 48 h (100 = growth as untreated, 0 = no growth, -100 = all killed)", "settings": "10 µM unless noted", "values": [
      {"smiles": "Cc1ccc(NC(=O)c2ccc(CN3CCN(C)CC3)c(C(F)(F)F)c2)cc1Oc1ccc(-c2[nH]nc3ncnc(N)c23)cc1", "growth": "113% (inactive)"},
      {"smiles": "COc1ccc(CN2C(=O)/C(=C/c3nc(CO)cs3)SC2=S)cc1", "growth": "58.9% (inactive)"},
      {"smiles": "C=CCn1c(SCC(=O)Nc2ccc(OC)cc2)nnc1-c1ccc(Cl)cc1", "growth": "78% (inactive)"},
      {"smiles": "O=C(/C=C1\\C=CN(CCCCO)c2ccccc21)n1ccc2ccccc21", "growth": "114% (inactive)"},
      {"smiles": "N#Cc1cnc2ccc(-c3cnc4[nH]ncc4c3)cc2c1N1CCc2cc(F)c(Cl)cc21", "growth": "1.45% (active)"},
      {"smiles": "COc1ccccc1N1CCN(C2=C(Cl)C(=O)c3ncccc3C2=O)CC1", "growth": "12.5% (inactive)"},
      {"smiles": "C/C(=C(/c1ccc(O)cc1)c1ccc(OCCN(C)C)cc1)c1ccc(Cl)cc1", "growth": "21.8% (inactive)"},
      {"smiles": "O=C(CSc1nc2ccccc2c(=O)n1CCc1ccccc1)Nc1ccc(S(=O)(=O)Nc2ccc(Cl)nn2)cc1", "growth": "132% (inactive)"},
      {"smiles": "CCOC(=O)C(=O)Nc1ccc2c(ccn2C(=O)c2cccc(F)c2)c1", "growth": "99.2% (inactive)"},
      {"smiles": "CC1(COc2ccc3ncc(C#Cc4cncc(C(=O)Nc5cccc(C(F)(F)F)c5)c4)n3n2)COC1", "growth": "39.9% (inactive)"},
      {"smiles": "COc1ccc(-c2cc(-c3cccc4ccccc34)n3c(n2)nc2ccccc23)cc1OC", "growth": "-7.71% (active)"},
      {"smiles": "O=C1Nc2ccc(Cl)cc2/C1=C/c1ccc(OCC(=O)c2ccc(Br)cc2)cc1", "growth": "110% (inactive)"},
      {"smiles": "CN1c2ccccc2Sc2cc(C=C(C#N)C#N)ccc21", "growth": "92.6% (inactive)"},
      {"smiles": "COc1ccc2c(c1)oc1c3[nH]c4ccccc4c3c3c(c21)C(=O)N(O)C3=O", "growth": "53.3% (inactive)"},
      {"smiles": "Nc1nc(N)c2c(n1)NC(c1ccc(Cl)cc1)CC(c1ccc(Nc3nc(NCCO)nc(Nc4ccc(Cl)cc4)n3)cc1)=N2", "note": "(stereo not given)", "growth": "9.81% (active)"},
      {"smiles": "CC(C)C[C@H]1C(=O)O[C@H](C(C)C)C(=O)N(C)[C@@H](C(C)C)C(=O)O[C@H](C(C)C)C(=O)N(C)[C@@H](C(C)C)C(=O)O[C@H](C(C)C)C(=O)N1C", "growth": "-51.3% (active)"},
      {"smiles": "COc1cc2cc(Oc3ccc(NC(=O)Nc4cc(C(F)(F)F)cc(C(F)(F)F)c4)cc3)c(C)nc2cc1OCCN(C)C", "growth": "109% (inactive)"},
      {"smiles": "CCCC(=O)NC(c1cccnc1)c1cc(Cl)c2cccnc2c1O", "note": "(stereo not given)", "growth": "34.1% (inactive)"},
      {"smiles": "CN(C)S(=O)(=O)c1ccc(-c2nc(C(Cl)Cl)nc3cc(-c4ccccc4)nn23)cc1", "growth": "71.1% (inactive)"},
      {"smiles": "COc1ccc(NC2=C(Cl)C(=O)C(C)=C(C)C2=O)cc1", "growth": "37.4% (inactive)"},
      {"smiles": "Fc1ccc(-c2cc3nc(C(Cl)Cl)nc(-c4ccco4)n3n2)cc1", "growth": "-42.7% (active)"},
      {"smiles": "C#C[C@]1(O)CC[C@H]2[C@@H]3CC=C4c5sc(Nc6cc(Cl)ccc6OC)nc5CC[C@]4(C)[C@H]3CC[C@@]21C", "growth": "5.48% (active)"},
      {"smiles": "Cn1c(SC(C(=O)Nc2ccc(F)cc2)c2ccccc2)nc2ccccc2c1=O", "note": "(stereo not given)", "growth": "103% (inactive)"},
      {"smiles": "COc1ccc(N2CCN(C3=C(Cl)C(=O)c4ncccc4C3=O)CC2)cc1", "growth": "-4.99% (active)"},
      {"smiles": "COc1cccc(OC)c1-c1nnn(C)c1C(=S)N1CCN(c2ccc([N+](=O)[O-])cc2Cl)CC1", "growth": "44.3% (inactive)"},
      {"smiles": "COc1ccc(-c2oc3cc(O)cc(O)c3c(=O)c2OC)cc1O", "growth": "-6.5% (active)"},
      {"smiles": "O=C(CSc1nccc(=O)[nH]1)Nc1ccc(-c2nc3ccccc3[nH]2)cc1", "growth": "115% (inactive)"},
      {"smiles": "O=C1Nc2cc(Cl)ccc2/C1=C\\c1ccc(OCc2ccc(Br)cc2F)cc1", "growth": "66.2% (inactive)"},
      {"smiles": "CCOC(=O)c1c(Nc2ccccc2)nn2c(N)c(C#N)c(-c3ccc(OC)cc3)nc12", "growth": "112% (inactive)"},
      {"smiles": "C[C@H]1OCC2(CCN(c3cnc(C(=O)Nc4cc(F)cc5cccnc45)cn3)CC2)[C@H]1N", "growth": "18.9% (inactive)"},
      {"smiles": "CC(Nc1c(C#N)cnc2ccc(-c3cncc(-c4n[nH]c(=O)o4)c3)cc12)c1ccccc1", "note": "(stereo not given)", "growth": "14.9% (inactive)"},
      {"smiles": "O=C(Cn1c(-c2ccccc2)nc2cc(Cl)c(Cl)cc21)N=Nc1c(O)[nH]c2ccc(Cl)cc12", "growth": "92.1% (inactive)"},
      {"smiles": "CC(C)(C)Nc1nc2c(OCCc3ccccc3)cccn2c1-c1ccc([N+](=O)[O-])cc1", "growth": "47.4% (inactive)"},
      {"smiles": "C#CCOc1ccc(C(Nc2ccc(Cl)cc2)c2nnnn2C2CCCCC2)cc1", "note": "(stereo not given)", "growth": "83.8% (inactive)"},
      {"smiles": "CCOC(=O)c1c(Nc2ccccc2)nn2c(-c3ccc(OC)cc3)ccnc12", "growth": "77.3% (inactive)"},
      {"smiles": "Nc1ccccc1NC(=O)c1ccc(NC(=O)C/C=C/c2cccnc2)cn1", "growth": "8.93% (active)"},
      {"smiles": "c1n[nH]cc1-c1nc2ccc3[nH]ncc3c2c2c1CCCC2", "growth": "22.5% (inactive)"},
      {"smiles": "O=C1/C(=C/C=C/c2ccco2)SC(=S)N1Cc1ccccc1", "growth": "96.9% (inactive)"},
      {"smiles": "CCNCCOc1ccc(/C(=C(/CC)c2ccc(Cl)cc2)c2ccc(OCCCN(C)C)cc2)cc1", "growth": "-61.5% (active)"},
      {"smiles": "COc1cccc(COc2ccc(/C=C3/C(=O)Nc4cc(Cl)ccc43)cc2)c1", "growth": "105% (inactive)"}
    ]}
  ]
}
